Drawing on article PMC11006913, this text covers binding signal for 16 sequences.

Common to all, as to assay: PBM; 200 nM protein, PBS
What all share (conditions): dsDNA, one strand shown

In assay [1] the target is VAX1 (Homo sapiens, UniProt Q5SQQ9 86-172).
In assay [2] the target is VAX1 (Homo sapiens, UniProt Q5SQQ9 86-172, K157R).
The target of assay [3] is HOXB6 (Homo sapiens, UniProt P17509 132-218).
Assay [4] has as its target HESX1 (Homo sapiens, UniProt Q9UBX0 95-180, R165K).
Assay [5] has as its target HESX1 (Homo sapiens, UniProt Q9UBX0 95-180).
For assay [6], the target named is HESX1 (Homo sapiens, UniProt Q9UBX0 95-180, F115L).
The target in assay [7] is HOXA2 (Homo sapiens, UniProt O43364 129-215, R185T).
Assay [8] deals with HOXB9 (Homo sapiens, UniProt P17482 171-250).
For assay [9], the target named is MSX2 (Homo sapiens, UniProt P35548 130-214, R199I).
Assay [10] concerns the target HOXA2 (Homo sapiens, UniProt O43364 129-215, R185K).
In assay [11] the target is MSX2 (Homo sapiens, UniProt P35548 130-214).
Assay [12] deals with HOXB9 (Homo sapiens, UniProt P17482 171-250, R186Q).
In assay [13] the target is MSX2 (Homo sapiens, UniProt P35548 130-214, F161Y).
For assay [14], the target named is HOXA2 (Homo sapiens, UniProt O43364 129-215, Y150S).
In assay [15] the target is HOXA2 (Homo sapiens, UniProt O43364 129-215).
For assay [16], the target named is PROP1 (Homo sapiens, UniProt O75360 56-141).
In assay [17] the target is PROP1 (Homo sapiens, UniProt O75360 56-141, R99H).
Assay [18] deals with PROP1 (Homo sapiens, UniProt O75360 56-141, F88S).
In assay [19] the target is SHOX (Homo sapiens, UniProt O15266 103-189).
Assay [20] addresses SHOX (Homo sapiens, UniProt O15266 103-189, R173C).

Sequence of PROP1 (Homo sapiens, UniProt O75360 56-141, F88S) (O75360 56-141 F88S): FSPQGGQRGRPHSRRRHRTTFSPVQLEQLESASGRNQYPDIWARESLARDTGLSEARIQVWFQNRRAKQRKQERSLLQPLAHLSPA
Sequence of PROP1 (Homo sapiens, UniProt O75360 56-141) (O75360 56-141): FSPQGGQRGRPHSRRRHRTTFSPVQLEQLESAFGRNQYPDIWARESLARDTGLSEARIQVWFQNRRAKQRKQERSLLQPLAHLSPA
Sequence of HESX1 (Homo sapiens, UniProt Q9UBX0 95-180, R165K) (Q9UBX0 95-180 R165K): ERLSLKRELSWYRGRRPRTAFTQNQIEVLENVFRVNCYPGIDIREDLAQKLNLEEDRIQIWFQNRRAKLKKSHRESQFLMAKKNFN
Sequence of HOXB6 (P17509 132-218): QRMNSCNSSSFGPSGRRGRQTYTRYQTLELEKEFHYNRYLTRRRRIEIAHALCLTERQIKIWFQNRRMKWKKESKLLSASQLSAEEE
Sequence of PROP1 (Homo sapiens, UniProt O75360 56-141, R99H) (O75360 56-141 R99H): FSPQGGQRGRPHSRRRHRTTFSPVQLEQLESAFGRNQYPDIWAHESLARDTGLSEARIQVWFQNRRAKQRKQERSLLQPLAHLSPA
Sequence of SHOX (Homo sapiens, UniProt O15266 103-189) (O15266 103-189): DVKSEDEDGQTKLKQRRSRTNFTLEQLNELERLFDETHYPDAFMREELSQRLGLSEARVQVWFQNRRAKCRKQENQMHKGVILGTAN
Sequence of HOXB9 (Homo sapiens, UniProt P17482 171-250) (P17482 171-250): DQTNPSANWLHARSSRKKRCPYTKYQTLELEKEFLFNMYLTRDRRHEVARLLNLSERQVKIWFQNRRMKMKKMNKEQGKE
Sequence of HOXB9 (Homo sapiens, UniProt P17482 171-250, R186Q) (P17482 171-250 R186Q): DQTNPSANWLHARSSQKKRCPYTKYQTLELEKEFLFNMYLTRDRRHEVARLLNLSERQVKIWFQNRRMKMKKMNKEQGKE
Sequence of SHOX (Homo sapiens, UniProt O15266 103-189, R173C) (O15266 103-189 R173C): as the sequence (O15266 103-189) above, with R71C counted along it
Sequence of VAX1 (Homo sapiens, UniProt Q5SQQ9 86-172, K157R) (Q5SQQ9 86-172 K157R): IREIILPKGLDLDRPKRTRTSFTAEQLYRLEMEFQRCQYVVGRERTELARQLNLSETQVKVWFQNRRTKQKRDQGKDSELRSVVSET
Sequence of HESX1 (Homo sapiens, UniProt Q9UBX0 95-180, F115L) (Q9UBX0 95-180 F115L): as the sequence (Q9UBX0 95-180 R165K) above, with F21L, K71R counted along it
Sequence of HESX1 (Homo sapiens, UniProt Q9UBX0 95-180) (Q9UBX0 95-180): as the sequence (Q9UBX0 95-180 R165K) above, with K71R counted along it
Sequence of MSX2 (Homo sapiens, UniProt P35548 130-214) (P35548 130-214): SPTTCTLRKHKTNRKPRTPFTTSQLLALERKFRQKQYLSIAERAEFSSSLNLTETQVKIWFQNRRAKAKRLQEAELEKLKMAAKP
Sequence of MSX2 (Homo sapiens, UniProt P35548 130-214, R199I) (P35548 130-214 R199I): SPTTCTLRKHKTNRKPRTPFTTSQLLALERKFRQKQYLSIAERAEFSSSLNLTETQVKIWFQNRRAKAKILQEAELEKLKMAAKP
Sequence of HOXA2 (Homo sapiens, UniProt O43364 129-215, R185T) (O43364 129-215 R185T): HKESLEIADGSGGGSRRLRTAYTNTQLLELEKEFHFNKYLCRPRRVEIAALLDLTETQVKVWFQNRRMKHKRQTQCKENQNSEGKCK
Sequence of HOXA2 (Homo sapiens, UniProt O43364 129-215, R185K) (O43364 129-215 R185K): as the sequence (O43364 129-215 R185T) above, with T57K counted along it
Sequence of VAX1 (Homo sapiens, UniProt Q5SQQ9 86-172) (Q5SQQ9 86-172): as the sequence (Q5SQQ9 86-172 K157R) above, with R72K counted along it
Sequence of HOXA2 (Homo sapiens, UniProt O43364 129-215) (O43364 129-215): as the sequence (O43364 129-215 R185T) above, with T57R counted along it
Sequence of HOXA2 (Homo sapiens, UniProt O43364 129-215, Y150S) (O43364 129-215 Y150S): as the sequence (O43364 129-215 R185T) above, with Y22S, T57R counted along it
Sequence of MSX2 (Homo sapiens, UniProt P35548 130-214, F161Y) (P35548 130-214 F161Y): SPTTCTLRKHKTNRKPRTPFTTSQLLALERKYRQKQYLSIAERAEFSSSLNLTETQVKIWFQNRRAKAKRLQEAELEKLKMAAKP

On to ACGGCGGC, for which the binding signal in [1] was 7.01 upbm affinity estimate (log intensity, higher = more binding, comparable within an allelic series); in assay [2], 7.25 upbm affinity estimate (log intensity, higher = more binding, comparable within an allelic series); in assay [3], 9.12 upbm affinity estimate (log intensity, higher = more binding, comparable within an allelic series).

For the sequence CTTCCGTC, the binding signal in assay [4] was 6.54 upbm affinity estimate (log intensity, higher = more binding, comparable within an allelic series); in [5], 6.45 upbm affinity estimate (log intensity, higher = more binding, comparable within an allelic series); in assay [6], 6.61 upbm affinity estimate (log intensity, higher = more binding, comparable within an allelic series).

Consider CGGGCTCC, for which the binding signal in assay [7] was 6.41 upbm affinity estimate (log intensity, higher = more binding, comparable within an allelic series); in assay [8], 7.77 upbm affinity estimate (log intensity, higher = more binding, comparable within an allelic series); in assay [9], 9.06 upbm affinity estimate (log intensity, higher = more binding, comparable within an allelic series); in assay [10] it was 9.88 upbm affinity estimate (log intensity, higher = more binding, comparable within an allelic series); in [11], 8.79 upbm affinity estimate (log intensity, higher = more binding, comparable within an allelic series); in assay [1] it was 6.15 upbm affinity estimate (log intensity, higher = more binding, comparable within an allelic series). In addition, the binding signal in assay [12] was 7.82 upbm affinity estimate (log intensity, higher = more binding, comparable within an allelic series); in assay [13], 8.87 upbm affinity estimate (log intensity, higher = more binding, comparable within an allelic series); in [14], 10.2 upbm affinity estimate (log intensity, higher = more binding, comparable within an allelic series); in assay [15], 6.39 upbm affinity estimate (log intensity, higher = more binding, comparable within an allelic series); in assay [2] it was 6.27 upbm affinity estimate (log intensity, higher = more binding, comparable within an allelic series); in assay [3], 8.31 upbm affinity estimate (log intensity, higher = more binding, comparable within an allelic series).

For CACTTAGA, the binding signal in [4] was 7.73 upbm affinity estimate (log intensity, higher = more binding, comparable within an allelic series); in assay [5], 7.94 upbm affinity estimate (log intensity, higher = more binding, comparable within an allelic series); in [6], 6.78 upbm affinity estimate (log intensity, higher = more binding, comparable within an allelic series).

On to CCCGGCGG, for which the binding signal is 6.68 upbm affinity estimate (log intensity, higher = more binding, comparable within an allelic series) in assay [16]; 6.68 upbm affinity estimate (log intensity, higher = more binding, comparable within an allelic series) in [17]; 6.39 upbm affinity estimate (log intensity, higher = more binding, comparable within an allelic series) in assay [18].

In the case of CACTTTAA, the binding signal in [19] is 8.82 upbm affinity estimate (log intensity, higher = more binding, comparable within an allelic series).

With CGGACCCG, the binding signal in [3] was 9 upbm affinity estimate (log intensity, higher = more binding, comparable within an allelic series).

ACGGCTGG: the binding signal was 6.59 upbm affinity estimate (log intensity, higher = more binding, comparable within an allelic series) in assay [16]; 6.78 upbm affinity estimate (log intensity, higher = more binding, comparable within an allelic series) in [17]; 6.67 upbm affinity estimate (log intensity, higher = more binding, comparable within an allelic series) in assay [18].

Regarding CTACTTAA, the binding signal in [16] is 8.53 upbm affinity estimate (log intensity, higher = more binding, comparable within an allelic series); in [17], 8.11 upbm affinity estimate (log intensity, higher = more binding, comparable within an allelic series); in assay [18], 7.26 upbm affinity estimate (log intensity, higher = more binding, comparable within an allelic series).

For the sequence AATTAGCT, the binding signal in [4] is 11.6 upbm affinity estimate (log intensity, higher = more binding, comparable within an allelic series); in assay [19] it was 11.7 upbm affinity estimate (log intensity, higher = more binding, comparable within an allelic series); in assay [5], 11.6 upbm affinity estimate (log intensity, higher = more binding, comparable within an allelic series); in [9], 12.3 upbm affinity estimate (log intensity, higher = more binding, comparable within an allelic series); in assay [20] it was 9.43 upbm affinity estimate (log intensity, higher = more binding, comparable within an allelic series); in [11], 13.3 upbm affinity estimate (log intensity, higher = more binding, comparable within an allelic series). The binding signal in [16] was 11 upbm affinity estimate (log intensity, higher = more binding, comparable within an allelic series); in assay [17], 10.9 upbm affinity estimate (log intensity, higher = more binding, comparable within an allelic series); in assay [18] it was 7.6 upbm affinity estimate (log intensity, higher = more binding, comparable within an allelic series); in [13], 12.9 upbm affinity estimate (log intensity, higher = more binding, comparable within an allelic series); in assay [6], 7.79 upbm affinity estimate (log intensity, higher = more binding, comparable within an allelic series); in [2] it was 12.4 upbm affinity estimate (log intensity, higher = more binding, comparable within an allelic series).

Take CGGTCCAA: the binding signal was 7.28 upbm affinity estimate (log intensity, higher = more binding, comparable within an allelic series) in [19] and 7.18 upbm affinity estimate (log intensity, higher = more binding, comparable within an allelic series) in assay [20].

For the sequence CCAGGCCG, the binding signal in assay [7] is 7.21 upbm affinity estimate (log intensity, higher = more binding, comparable within an allelic series); in [10] it was 10.2 upbm affinity estimate (log intensity, higher = more binding, comparable within an allelic series); in assay [14] it was 10.3 upbm affinity estimate (log intensity, higher = more binding, comparable within an allelic series); in assay [15] it was 7.17 upbm affinity estimate (log intensity, higher = more binding, comparable within an allelic series).

As for CGCCCGAG, the binding signal in assay [8] is 8.15 upbm affinity estimate (log intensity, higher = more binding, comparable within an allelic series); in [16], 6.84 upbm affinity estimate (log intensity, higher = more binding, comparable within an allelic series); in assay [17] it was 6.77 upbm affinity estimate (log intensity, higher = more binding, comparable within an allelic series); in assay [12], 8.29 upbm affinity estimate (log intensity, higher = more binding, comparable within an allelic series); in assay [18] it was 6.6 upbm affinity estimate (log intensity, higher = more binding, comparable within an allelic series).

In the case of ACGCGCAG, the binding signal in assay [19] is 7.05 upbm affinity estimate (log intensity, higher = more binding, comparable within an allelic series); in assay [20] it was 7.17 upbm affinity estimate (log intensity, higher = more binding, comparable within an allelic series).

On to CCGCGTCG, for which the binding signal in [4] was 6.63 upbm affinity estimate (log intensity, higher = more binding, comparable within an allelic series); in [5], 6.33 upbm affinity estimate (log intensity, higher = more binding, comparable within an allelic series); in [6], 6.48 upbm affinity estimate (log intensity, higher = more binding, comparable within an allelic series).

As for GCCACTTA, the binding signal in assay [8] is 10.1 upbm affinity estimate (log intensity, higher = more binding, comparable within an allelic series); in [12] it was 10 upbm affinity estimate (log intensity, higher = more binding, comparable within an allelic series).
